These entries were drawn from the full list.
aSyn 5UTR act: Activators via SNCA 5'UTR binding, MLPCN; activity score, % (tested at 7.5 µM), hits read low; actives 7.1% (n = 300,000); alpha-synuclein 5'UTR reporter, activators screen; in the data active means activity score below about -60%
The depositor's hits bear a star.

SMILES	aSyn 5UTR act
O=C(O)c1ccc(COc2ccc3ccccc3c2)o1	-157.5*
O=c1oc2ccccc2cc1-c1nnc(-c2cccc(Br)c2)o1	-98.1*
COc1cc(C=O)ccc1OS(=O)(=O)c1ccccc1[N+](=O)[O-]	-118.7*
O=C(Cc1ccc(Br)cc1)N1CCCCCC1	-176.3*
C/C(=N\NC(=O)c1n[nH]c2c1CCC2)c1cccs1	107.2
O=C(Nc1cccc(O)c1)c1ccc(NC(=O)C2CCCO2)cc1 (stereo not drawn)	-97.5*
Cc1ccn2c(=O)nc(SCC(=O)c3ccccc3)nc2c1	-76.0*
CCc1ccc(-c2cc(C(=O)NCc3ccccn3)c3ccccc3n2)cc1	-227.0*
Cc1ccccc1NC(=O)c1csc2c1CCCC2	-67.2*
Cc1ccc(NC(=O)c2ccc(NCCN)c([N+](=O)[O-])c2)cc1Cl	-85.1*
Oc1ccc(-c2nccc(-c3ccc(Cl)cc3)n2)cc1	-84.3*
COc1cccc(C(=O)Nc2cccc(SC)c2)c1	-156.0*
N#CC1=C(N)Nc2nc3ccccc3n2C1c1ccc(F)cc1 (stereo not drawn)	-117.1*
CC(=O)c1c(C)oc2ccc(OCc3ccccc3)cc12	-70.5*
COc1ccc(S(=O)(=O)Nc2cc3c(C(C)=O)c(C)oc3c3ccccc23)cc1	81.9
COc1cc2c(cc1OC)C(C)N(C(=O)c1cc(Cl)nc(Cl)c1)CC2 (stereo not drawn)	-105.1*
CC(=O)c1ccc(NC(=S)NCCc2ccc(S(N)(=O)=O)cc2)cc1	-79.6*
CCCc1cc(=O)n2[nH]cc(-c3ccc(Cl)cc3)c2n1	70.9
COc1ccc(C(C)NC(=O)Nc2ccc(C(C)=O)cc2)cc1OC (stereo not drawn)	-99.7*
Cc1ccc(NC(=O)NC(=O)N(c2ccccc2)S(C)(=O)=O)cc1	-93.0*
O=C(CSc1nnc(-c2cccnc2)o1)Nc1cccc(Cl)c1	-119.3*
COc1ccc2c(c1)C1=NN(/C(C)=C\C(C)=O)C(c3ccccc3)C1CC2 (stereo not drawn)	-140.8*
N#C/C(=N\Nc1ccc(Cl)cc1)C(=N)N1CCCCCC1	-133.4*
S=C(c1ccc(-c2ccc(Br)cc2)o1)N1CCCCC1	-201.4*
COc1ccc(/C=C/C(=O)Nc2nonc2NC(C)=O)cc1	-155.4*
SMILES	aSyn 5UTR act
c1ccc(-c2nc3ccccc3[nH]2)cc1	-138.4*
COCCCNC(=S)Nc1ccc2c(c1)OCCO2	-115.8*
Cn1nc(-c2ccc(Cl)cc2)nc2c(=O)n(C)c(=O)nc1-2	110.4
CCOc1ccccc1OCCCOc1ccc(C)cc1Cl	-111.3*
CC(=O)c1cccc(OCc2cc(C(=O)N3C[C@@H](C)O[C@@H](C)C3)no2)c1	-75.3*
Cc1ccc(OCC(=O)Nc2sc3c(c2C#N)CCC3)cc1	-99.0*
Clc1c(-c2ccccc2)nc2ccccn12	-151.6*
CSc1ccccc1OCc1cc(C(=O)N[C@H]2CCCCNC2=O)no1	-83.1*
COc1ccc(CCN2CC(C(=O)NCCc3ccccc3)CC2=O)cc1OC (stereo not drawn)	-97.3*
Cc1ccc(F)cc1NC(=O)CCc1c(C)nn(-c2ccc(N3CCCCC3)nn2)c1C	-81.9*
COc1ccc(-c2csc(NC(=O)c3ccc(C(C)(C)C)cc3)c2C(=O)O)cc1	42.5
CCOc1ccc(C2CC(c3ccc(CC)cc3)Nc3nc(N)nn32)cc1 (stereo not drawn)	-64.7*
CCn1cc(Cl)c(C(=O)Nc2ccccc2C(N)=O)n1	-86.8*
O=C(c1c(Cl)nc2sccn12)N(C(=O)c1c(Cl)nc2sccn12)c1ccc(Cl)cn1	-195.5*
Cc1ccccc1-n1c(SCC(=O)N/N=C/c2c(C)nn(-c3ccccc3)c2C)nc2ccccc2c1=O	58.3
Nc1nc(-c2ccc(-c3ccccc3)cc2)cs1	-185.8*
C/C(=C/c1oc2ccc(O)cc2c1[N+](=O)[O-])N(C)C	-95.6*
O=C(Nc1nc(-c2ccc(Cl)cc2)cs1)C1CCCO1 (stereo not drawn)	-90.1*
O=C(N/N=C/c1cc2c(cc1[N+](=O)[O-])OCO2)c1ccccn1	-81.2*
Cc1ccc(C(=O)Nc2ccc(Cl)cc2C(F)(F)F)c(Cl)c1	-101.1*
CC(C)CN(C)C(=O)CCc1nnc(Cc2cccc(C(F)(F)F)c2)o1	-142.6*
COC(=O)c1sc(NC(=S)NC(=O)c2ccccc2)nc1C	-198.2*
CCCCC12CN3CCN(CC(C3)/C1=N\NC(=O)c1ccccc1N)C2	-70.6*
CCN(CC)c1ccc(NC(=S)NC(=O)c2cccs2)cc1	-156.1*
COc1ccc(CNC(=O)CSCc2ccccc2Cl)cc1	-61.7*
SMILES	aSyn 5UTR act
CCCN1CN=C(Nc2nc3ccccc3o2)NC1	-112.9*
COc1ccc(-c2nnc(-c3cccnc3)o2)cc1	-111.5*
N#C/C(=C/c1ccc(N2CCOCC2)o1)c1ccc(Cl)cc1	-285.5*
COc1ccc(Cl)cc1C(=O)O/N=C(\N)c1ccc(Cl)cc1	-267.0*
COc1cc(C=O)ccc1OCc1ccc(Cl)nc1	-106.1*
Cc1ccc(O)c(NC(=S)NC(=O)c2ccccc2Cl)c1	-120.3*
C/C(=N/Nc1ccc([N+](=O)[O-])cc1)c1c[nH]c2ccccc12	-171.2*
COc1ccc(-c2csc(N)n2)cc1	-101.1*
c1ccc(OCc2cc(-c3ccccc3)no2)cc1	-169.4*
O=C(NCCC1=CCCCC1)C1CCC(CNc2nc(=S)[nH]c3ccccc23)CC1 (stereo not drawn)	98.6
Cc1nn(-c2ccccc2)c(C)c1/C=N/NC(=O)CSc1nnc(SCc2ccccc2Cl)s1	-71.3*
Cc1ccc(NC(=S)N/C(=N/S(=O)(=O)c2ccccc2)c2ccccc2)cc1	-205.1*
CCOC(=O)/C(=C\c1cccnc1)C(=O)c1cc(C(C)=O)c(Nc2ccccc2)s1	82.9
OC1CCN(C(=S)Nc2ccc(Nc3ccccc3)cc2)CC1	-116.3*
CN1/C(=C/C=C(/C#N)C(N)=O)C(C)(C)c2ccccc21	-146.0*
COc1ccc(C(=O)CNc2ccccc2Br)cc1	-180.8*
O=C(NC(=S)Nc1ccccc1)C1CCCCC1	-62.5*
Nc1ccc(SCc2nc3cccc4c3n2CCC4)cc1	-99.5*
CC(C)c1ccc(C(=O)NNC(=O)C2C3CCC(C3)C2C(=O)O)cc1 (stereo not drawn)	-115.3*
COc1ccc(NC(=O)c2ccc3nc[nH]c3c2)cc1	-81.3*
Cc1ccsc1/C=N/Nc1cccc(C(=O)O)c1	105.0
COc1ccc(NC(=O)C/C(C)=N/NC(=O)c2cccs2)c([N+](=O)[O-])c1	-111.0*
COc1ccccc1N1CCN(/N=C/C(Cl)=C/c2ccccc2)CC1	-158.9*
N#CCCCCn1ccc(NC(=O)c2ccc(Cl)cc2O)n1	-80.9*
Cc1cccn2c(=O)c3cc(C(=O)NCCN4CCOCC4)c(=N)n(CCc4ccccc4)c3nc12	-128.5*
SMILES	aSyn 5UTR act
COc1ccc2c(c1)CCC1C2=NN(/C(C)=C/C(C)=O)C1c1cccc(F)c1 (stereo not drawn)	-66.4*
COc1ccccc1NC(=O)Nc1ccc(C(=O)N2CCCCC2)cc1	-98.6*
CCOc1ccc(/C=N/n2cc(-c3ccccc3)[nH]c2=S)cc1	-64.8*
CC[C@@]1(O)C(=O)OCc2c1cc1n(c2=O)Cc2cc3c(N)cccc3nc2-1	102.5
CC(=O)c1ccc(NC(=O)Nc2ccc3c(c2)nc(C)n3C)cc1	-147.8*
O=C(c1ccc(-c2cccc(Cl)c2Cl)o1)N1CCOCC1	-132.9*
O=C(NC1CC1)c1c(O)c2ccccc2[nH]c1=O	-67.9*
O=C1C2=C(c3ccccc31)[N+](=O)[C@@H]1CCCC[C@@H]1N2[O-]	-94.3*
COc1ccc(NC(=O)CSc2ccccn2)c([N+](=O)[O-])c1	-72.5*
Cc1cc(C)nc(NC(=O)CSc2nc3ccccc3o2)n1	-153.2*
CN1CCN(c2ccc(-c3ccnn3C(=O)Nc3cccc(C(F)(F)F)c3)cc2)CC1	-114.1*
COc1ccc(C(=O)Nc2cnc(NC(=O)c3cccs3)cc2C)cc1	-83.0*
COc1ccc(/C(N)=N/OC(=O)CCC2CCCC2)cc1	-71.1*
CC1CN/C(=C\C(=O)c2ccccc2)C(=O)N1 (stereo not drawn)	-110.2*
